In paper PMC4336329 (PLoS ONE, 2015):
Among all 310,000 compounds or so, about 2,200 (0.71%) showed an effect of 50% or more. The effect is printed as a negative number. The full list was thinned out, with strong results kept by preference.

Target: human ether-à-go-go-related gene (hERG) potassium channel (human, UniProt Q12809)
Test: primary screen, population patch clamp on CHO cells stably expressing hERG; higher = less effect of the substance

human ether-à-go-go-related gene (hERG) potassium channel, sequence (Q12809 whole entry, looked up): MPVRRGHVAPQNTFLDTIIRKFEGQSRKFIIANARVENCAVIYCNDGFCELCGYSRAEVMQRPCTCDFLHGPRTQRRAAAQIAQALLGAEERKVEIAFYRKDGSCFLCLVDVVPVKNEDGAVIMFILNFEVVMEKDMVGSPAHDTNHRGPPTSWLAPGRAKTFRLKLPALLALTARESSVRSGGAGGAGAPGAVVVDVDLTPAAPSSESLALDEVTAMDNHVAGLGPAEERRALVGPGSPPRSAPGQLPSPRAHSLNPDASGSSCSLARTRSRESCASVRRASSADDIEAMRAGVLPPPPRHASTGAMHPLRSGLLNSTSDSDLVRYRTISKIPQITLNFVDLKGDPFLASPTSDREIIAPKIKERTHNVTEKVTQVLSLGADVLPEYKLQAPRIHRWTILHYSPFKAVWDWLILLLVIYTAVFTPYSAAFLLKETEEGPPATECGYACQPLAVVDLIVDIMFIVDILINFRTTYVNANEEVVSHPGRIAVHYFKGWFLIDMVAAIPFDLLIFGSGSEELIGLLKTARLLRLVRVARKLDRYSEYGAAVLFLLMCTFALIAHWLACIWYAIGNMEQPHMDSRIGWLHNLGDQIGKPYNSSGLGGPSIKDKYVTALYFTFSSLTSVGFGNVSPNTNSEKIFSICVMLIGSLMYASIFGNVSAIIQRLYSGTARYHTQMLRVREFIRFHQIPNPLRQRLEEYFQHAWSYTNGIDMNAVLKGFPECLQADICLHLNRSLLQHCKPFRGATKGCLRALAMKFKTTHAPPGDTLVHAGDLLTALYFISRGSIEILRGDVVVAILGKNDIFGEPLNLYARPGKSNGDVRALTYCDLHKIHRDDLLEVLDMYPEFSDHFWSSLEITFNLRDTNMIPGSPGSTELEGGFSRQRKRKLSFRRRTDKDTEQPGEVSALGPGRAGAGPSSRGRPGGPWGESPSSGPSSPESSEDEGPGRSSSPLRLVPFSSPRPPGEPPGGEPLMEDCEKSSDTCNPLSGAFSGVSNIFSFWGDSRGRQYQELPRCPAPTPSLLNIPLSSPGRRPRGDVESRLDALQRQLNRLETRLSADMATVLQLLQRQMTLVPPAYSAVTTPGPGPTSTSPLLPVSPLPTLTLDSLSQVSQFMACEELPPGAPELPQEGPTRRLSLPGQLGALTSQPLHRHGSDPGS

| SMILES | hERG current change (%, negative = inhibition) at 1uM |
| --- | --- |
| O=C(O)C(=O)O.c1ccc(-c2ccccc2OCCCCN2CCCCCC2)cc1 | -48.2% |
| Cl.OC(COc1ccc(Cl)cc1)CN1CCN(c2ccccc2)CC1 (centres unmarked) | 0.0675% |
| O=C(c1cccc([N+](=O)[O-])c1)N1CCN(C/C=C/c2ccccc2)CC1 | -21% |
| Cc1ccc(Sc2ncccc2C(=O)O)cc1C | 15.6% |
| COc1ccc2nc(C)cc(N3CCN(S(=O)(=O)c4ccccc4F)CC3)c2c1 | -62.2% |
| O=C(CSc1nc(-c2ccccc2)cc(=O)[nH]1)Nc1ccc(F)c(F)c1 | 12.9% |
| Cc1ccc2nc(CSc3nnc(-c4ccco4)n3-c3ccccc3)cc(=O)n2c1 | -2.87% |
| O=C1NC(=O)C(CCc2ccncc2)(CCc2ccncc2)C(=O)N1CCc1ccc(F)cc1 | -77.1% |
| COc1cccc(CNC(=O)Cc2nc3nc(C)cc(C)n3n2)c1 | 14.5% |
| CCC(=O)N1CCN(c2ccc(NC(=O)COc3ccc(CC)cc3)cc2)CC1 | 10.9% |
| COc1ccc(NC(=O)c2cccn(CC=C(C)C)c2=O)cc1 | 11.5% |
| COc1ccc(C2=NN(C(=O)CSc3nnc(C)c(=O)n3N)C(c3ccco3)C2)cc1 (centres unmarked) | -0.0705% |
| CSc1nnc2c3cc(C)ccc3n(Cc3ccccc3)c2n1 | 10.3% |
| O=C(Nc1ccccc1N1CCN(C(=O)c2ccc(Cl)cc2)CC1)c1ccc2c(c1)OCO2 | -5.35% |
| Cc1nc(NCCN2CCOCC2)c2oc3ccccc3c2n1.Cl | -8.71% |
| O=C(N/N=C/c1ccc(Cl)s1)C(O)c1ccccc1 (centres unmarked) | 16.4% |
| COc1ccc(C(=O)NC2CC2)cc1OC1CCN(Cc2ccc(F)cc2)CC1 | -81.9% |
| COc1ccc(Nc2ncnc3ccccc23)c(OC)c1.Cl | -0.118% |
| Cn1c(CCN2CCN(c3ccccn3)CC2)nc2cc(NS(=O)(=O)c3ccc(Cl)cc3)ccc21 | -69.2% |
| COc1ccc(OCC(=O)N2CCN(C(=O)COc3ccc(Br)cc3)CC2)cc1 | -56.9% |
| Cc1ccc(S(=O)(=O)c2cc3c(=O)n4ccccc4nc3n(CCCN3CCOCC3)c2=N)cc1C | 2.37% |
| CNC(=O)NC(=O)CSc1nnc(C(F)(F)F)n1C | 8.32% |

| SMILES | hERG current change (%, negative = inhibition) at 1uM |
| --- | --- |
| COC(=O)c1ccc(N2C(=O)CC(N(C)Cc3ccccc3)C2=O)cc1 (centres unmarked) | 13.1% |
| O=C(NC(=S)Nc1cccc2c(O)cccc12)c1cccc(Br)c1 | 8.92% |
| CN(C)CC(C)(C)CNC(C(=O)Nc1ccc(Cl)cc1C(F)(F)F)c1ccccc1 (centres unmarked) | -72.3% |
| N#Cc1cc2[nH]c3ccccc3c2[n+](-c2ccc([N+](=O)[O-])cc2)c1N.[Cl-] | -28.7% |
| O=C(Cc1ccccc1)N1CCN(C/C=C/c2ccccc2)CC1 | -6.02% |
| O=C(O)c1ccc(NS(=O)(=O)c2cc(Cl)ccc2Cl)cc1O | 4.19% |
| CN(C)c1cc(NC(=O)CNC(C)(C)CC(C)(C)C)c2ccccc2n1.O=C(O)C(=O)O | -7.36% |
| O=C(N/C(=C\c1ccc2c(c1)OCO2)C(=O)N1CCOCC1)c1cccs1 | -18.7% |
| Cc1ccc([N+](=O)[O-])c(OCCCN2CCC(Cc3ccccc3)CC2)c1.O=C(O)C(=O)O | -95.8% |
| CCOC(=O)C1CCN(c2cc(C)nc3ccc(OC)cc23)CC1 | -56.1% |
| Cc1ccccc1N1CCN(CC(=O)Nc2ccccc2C(=O)NC2CC2)CC1 | -35.4% |
| CCC(=O)N1CCN(c2nc(C)nc3sc(C)c(C)c23)CC1 | -54% |
| Cc1ccc(OCCOCCn2cnc3ccccc3c2=O)c([N+](=O)[O-])c1.O=C(O)C(=O)O | -6.31% |
| Cc1cccc(NS(=O)(=O)c2ccc3c(c2)NC(=O)CC(=O)N3)c1 | 18.4% |
| CCCn1c(=NC(C)=O)c(C(=O)OCC)cc2c(=O)n3ccccc3nc21 | 8.09% |
| O=C(COc1ccc(-n2ccnc2)cc1)Nc1cccc(Cl)c1 | -3.13% |
| O=C(Nc1ccccc1N1CCN(C(=O)c2ccc(Cl)cc2)CC1)c1ccc(Br)cc1 | -4.26% |
| Cc1ccc(NC(=O)CCC(=O)c2ccc(Br)cc2)cc1 | 10.9% |
| CN1C2CCC1CC(OC(=O)c1ccc(Cl)cc1)C2.Cl (centres unmarked) | -9.75% |
| COc1cccc(NC(=O)CN2CCN(CC(=O)Nc3ccc(F)cc3)CC2)c1 | -90.6% |
| c1ccc(N2CCN(c3nc(-c4cccs4)nc4ccccc34)CC2)cc1 | 4.12% |
| CCOC(CNC(=O)Cn1nc(C)c2ccccc21)OCC | 8.42% |
